A selection: hits, their analogues and other compounds. The true share with any hit is near 0.9%.
PPARg SRC-2 ag = promotes SRC-2 coactivator recruitment by human PPARgamma | P37231 | PPARgamma LBD-SRC-2 recruitment, biochemical | activation, % at 8 µM | 200,000 compounds, 0.34% hits | AID 1032;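 further: 0% = vehicle and 100% = reference agonist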
Target sequence (P37231 whole entry, looked up, the tested form may be a part): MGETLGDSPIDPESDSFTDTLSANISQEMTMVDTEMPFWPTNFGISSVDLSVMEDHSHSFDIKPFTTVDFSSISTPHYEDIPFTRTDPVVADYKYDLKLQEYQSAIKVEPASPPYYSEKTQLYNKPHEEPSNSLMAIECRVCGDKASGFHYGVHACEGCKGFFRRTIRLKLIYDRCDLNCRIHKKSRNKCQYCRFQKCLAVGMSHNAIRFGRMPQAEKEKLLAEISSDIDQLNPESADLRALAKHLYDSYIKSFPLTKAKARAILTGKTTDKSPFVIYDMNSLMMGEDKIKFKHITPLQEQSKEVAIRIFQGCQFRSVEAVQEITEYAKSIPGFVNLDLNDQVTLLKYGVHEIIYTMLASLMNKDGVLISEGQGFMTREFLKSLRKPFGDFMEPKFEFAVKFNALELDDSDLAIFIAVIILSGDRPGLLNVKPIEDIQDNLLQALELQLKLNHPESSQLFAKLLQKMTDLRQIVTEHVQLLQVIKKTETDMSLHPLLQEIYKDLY
PPARg SRC-3 ag = agonists of human PPARgamma SRC-3 coactivator recruitment; biochemical PPARgamma/SRC-3 coactivator recruitment assay; activation, % at 8 µM; 200,000 compounds, 0.26% hits; AID 731; in the data active means activation above about 23%;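 further: 0% = DMSO and 100% = reference agonist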
SRC3 TRFRET art = TR-FRET artefact, counter-screen to PPARgamma/SRC-3 agonist assay. AID 1048. TR-FRET ratio at 8 µM. PPARgamma/SRC-3 format; stronger effect = higher value. 99,000 compounds, 0.39% hits; in the data active means TR-FRET ratio above about 2000
TR-FRET SRC-2 ct = flags TR-FRET format artefacts in PPARgamma SRC-2 recruitment agonist screen. TR-FRET artefact counter-screen; stronger effect = higher value. TR-FRET ratio at 8 µM. 200,000 compounds, 0.4% hits; in the data active means TR-FRET ratio above about 2000
PPARg SRC-1 ag = agonists of human PPARgamma SRC-1 coactivator recruitment; P37231; PPARgamma-SRC-1 coactivator recruitment biochemical assay; activation, % at 8 µM; 200,000 compounds, 0.41% hits; AID 631; in the data active means activation above about 19%;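 further: 0% = DMSO and 100% = reference agonist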
SRC1 TRFRET art = TR-FRET artefact, counter-screen to PPARgamma/SRC-1 agonist assay | TR-FRET detection artefact counter-screen, emission ratio; stronger effect = higher value | TR-FRET ratio at 8 µM | 99,000 compounds, 0.34% hits; in the data active means TR-FRET ratio above about 2300
PPARg SRC2 ag = human PPARgamma SRC-2 recruitment agonism, confirmation | shares compounds with PPARg SRC-3 ag | biochemical SRC-2 recruitment by PPARgamma | activation, % at 8 µM | 790 compounds, 52% hits | AID 1297;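 further: 0% = vehicle alone and 100% = reference agonist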
PPARg SRC1 ag = confirmation of agonists of SRC-1 recruitment by human PPARgamma; activation, % at 8 µM; shares compounds with PPARg SRC-3 ag; 790 compounds, 43% hits; PPARgamma–SRC-1 coactivator recruitment biochemical assay; in the data active means activation above about 20%;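 further: 0% = vehicle wells and 100% = reference agonist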
PPARg SRC3 ag = human PPARgamma SRC-3 recruitment agonism, confirmation | shares compounds with PPARg SRC-3 ag | activation, % at 8 µM | AID 1301 | biochemical PPARgamma-SRC-3 coactivator recruitment, agonist mode | 790 compounds, 29% hits; in the data active means activation above about 24%;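 further: 0% = vehicle wells and 100% = reference agonist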
* = called active by the depositor; . = no result shown. Unless noted, no stated cut-off is given here; in the data, active means activation above about 22%; inactive means the rest.

SMILES | PPARg SRC-2 ag | PPARg SRC-3 ag | SRC3 TRFRET art | TR-FRET SRC-2 ct | PPARg SRC-1 ag | SRC1 TRFRET art | PPARg SRC2 ag | PPARg SRC1 ag | PPARg SRC3 ag
CCOC(=O)c1sc2nc(C)[nH]c(=S)c2c1C | 34.7* | 19.7 | 2353* | 2175* | 24.6* | 2663* | 30.3* | 23.0* | 20.9
COCCCn1c(=S)[nH]c2sc3c(c2c1=O)CCCS3 | 44.3* | 35.7* | 2497* | 2732* | 43.1* | 3194* | 56.7* | 39.9* | 38.4*
CCn1c(=O)cc(SCC(=O)N2CCN(Cc3ccc4c(c3)OCO4)CC2)c2ccccc21 | 55.4* | 41.5* | . | 2608* | 45.0* | . | 26.6* | 17.0 | 18.1
CC(=O)Nc1ccc(N/C=C/C(=O)c2ccco2)cc1 | 4.7 | -2.1 | . | 1573 | 2.7 | . | . | . | .
CSc1ccc(C(=O)C2CCCN(C(=O)c3csc(C(C)=O)c3)C2)cc1 (configuration not stated) | 5.4 | -5.0 | 1355 | 1596 | -5.5 | 1442 | . | . | .
CCn1c2ccccc2c2cc(NC(=O)c3cc(OC)c(OC)c(OC)c3)ccc21 | 6.4 | 13.3 | . | 1668 | 8.4 | . | . | . | .
Cc1ccc(CNC(=O)CSc2c3c(nc4cc(Cl)ccc24)CCCC3)o1 | 28.3* | 25.1 | . | 1917 | 12.3 | . | 26.6* | 18.3 | 19.1
Brc1cc2c(cc1C1Nc3ccccc3C3C=CCC31)OCO2 (configuration not stated) | 3.2 | -1.6 | 1653 | 1622 | 1.7 | 1682 | . | . | .
CSCCNC(=O)c1cccc(Cl)c1 | -3.1 | -3.8 | 1317 | 1579 | -5.9 | 1660 | . | . | .
Cc1noc(C)c1S(=O)(=O)N(CC(=O)Nc1ccc2c(c1)OCO2)c1ccc(C(C)C)cc1 | 10.9 | 4.8 | . | 1718 | 4.3 | . | . | . | .
COCCNc1nc2ccccc2nc1NS(=O)(=O)c1ccc(C)cc1C | 23.4* | 22.7 | . | 2002* | 17.9 | . | 23.9* | 17.0 | 14.3
CCOC(=O)C(C(C)=O)C(c1ccc(OCCC(C)C)cc1)C(C(C)=O)C(=O)OCC (configuration not stated) | 2.8 | 21.7 | . | 1662 | 4.9 | . | . | . | .
Oc1ccccc1CNc1ccc2c(c1)OCCO2 | 11.5 | 7.0 | 1582 | 1679 | 20.6* | 2053 | 5.1 | 2.7 | 3.2
COc1ccc2c(Cl)c(C(=O)NN)sc2c1 | 0.0 | 3.4 | . | 1487 | -0.8 | . | . | . | .
O=C(Nc1nc(-c2ccc(S(=O)(=O)N3CCCCCC3)cc2)cs1)c1ccccc1 | 15.4 | 7.8 | . | 2426* | 21.0* | . | 52.3* | 38.6* | 33.3*
O=C(CSc1c2c(nc3cc(Cl)ccc13)CCCC2)NCCN1CCOCC1 | 31.7* | 18.9 | 2338* | 2224* | 27.2* | 2381* | 16.2 | 13.4 | 12.9
O=C(Nc1ccc(N2CCOCC2)cc1N1CCOCC1)c1ccc([N+](=O)[O-])cc1 | 13.9 | 26.8* | . | 1418 | 3.3 | . | 2.5 | -0.2 | 1.8
Cc1ccc2nc(N3C(=O)C(O)=C(C(=O)c4cc5ccccc5o4)C3c3cccs3)sc2c1 (configuration not stated) | 13.7 | 30.2* | . | 1932 | 29.6* | . | 7.1 | 2.3 | 1.8
O=C(CSc1ccccc1)Nc1ccc(C(=O)Nc2ccc(O)cc2)cc1 | 37.4* | 18.3 | 1821 | 1725 | 26.2* | 1849 | 29.8* | 21.6* | 18.2
CC(=O)c1cnc(-c2ccccn2)s1 | -2.1 | 2.3 | 1464 | 1664 | 4.0 | 1816 | . | . | .
CCn1c2c(c3cc(Br)ccc31)CCC/C2=N\O | 39.5* | 61.2* | . | 2351* | 34.1* | . | 45.4* | 30.1* | 28.9*
N#C/C=C(/N)N1CCN(c2ccc(Cl)c(Cl)c2)CC1 | -3.1 | 5.0 | . | 1381 | -9.6 | . | . | . | .
COc1ccc(OCC(=O)Nc2cccc(NC(=O)COc3ccc(OC)cc3)n2)cc1 | 14.9 | 9.7 | . | 1570 | 9.3 | . | . | . | .
Cc1cccc(OCCOc2ccccc2C=C(C#N)C#N)c1 | -6.5 | -2.5 | 1368 | 1559 | -6.8 | 1616 | . | . | .
CCOC(=O)c1c(NC(=O)CSc2nc3cc(Cl)ccc3s2)sc(C(C)=O)c1C | 7.7 | 4.9 | 1545 | 1636 | 2.3 | 1894 | . | . | .
SMILES | PPARg SRC-2 ag | PPARg SRC-3 ag | SRC3 TRFRET art | TR-FRET SRC-2 ct | PPARg SRC-1 ag | SRC1 TRFRET art | PPARg SRC2 ag | PPARg SRC1 ag | PPARg SRC3 ag
CC1CCCN(C(=O)CSc2nnc(-c3ccncc3)n2C)C1 (configuration not stated) | -4.0 | -3.1 | 1466 | 1585 | -1.3 | 1677 | . | . | .
COc1ccc2cc(CN(CC3CCCO3)C(=S)Nc3ccccc3)c(=O)[nH]c2c1 (configuration not stated) | 7.1 | 1.9 | 1683 | 1447 | -0.3 | 1733 | . | . | .
O=C(Nc1nc(-c2ccc3c(c2)OCCO3)cs1)c1ccc(S(=O)(=O)N2CCCCC2)cc1 | 16.5 | 8.8 | . | 1917 | 5.8 | . | . | . | .
[2H]c1c([2H])c([2H])c(C(=O)c2sc(N3CCCCCC3)nc2-c2ccccc2)c([2H])c1[2H] | 16.6 | 28.2* | . | 1896 | 13.4 | . | 15.9 | 11.7 | 10.0
Nc1nc(-c2c[nH]c3ccccc23)cs1 | 12.7 | 35.9* | . | 1857 | 20.0* | . | 21.9* | 11.8 | 13.0
CCn1c(SCC(=O)NCc2ccccc2)nc2c(c1=O)SC(C)C2 (configuration not stated) | -7.1 | -12.4 | . | 1295 | 1.8 | . | . | . | .
Fc1ccc2nc(N3CCOCC3)sc2c1 | 0.9 | -1.2 | 1374 | 1359 | 0.4 | 1733 | . | . | .
CCn1c(=O)cc(SCC(=O)Nc2cccc(SC)c2)c2ccccc21 | 42.4* | 46.5* | . | 2529* | 35.1* | . | 44.0* | 27.7* | 27.9*
COc1ccc(C(=O)Nn2c(SCC(=O)c3ccc(Cl)cc3)nc3ccccc3c2=O)cc1 | 5.5 | 7.0 | . | 2000* | -1.4 | . | . | . | .
CC(OC(=O)CCc1c[nH]c2ccccc12)C(=O)c1ccccc1 (configuration not stated) | 7.3 | -0.7 | 1696 | 1530 | 5.8 | 1667 | . | . | .
O=C(CS(=O)CC(=O)N(CC(=O)NC1CCCC1)C1CCCC1)Nc1ccc(F)cc1 (configuration not stated) | -0.4 | 2.7 | . | 1483 | 4.3 | . | . | . | .
CCc1ccc(C2=Nn3c(nnc3-c3cccs3)SC2)cc1 | 1.5 | 8.3 | . | 1609 | 7.8 | . | . | . | .
S=C(NCc1ccc2c(c1)OCO2)Nc1ccc2nsnc2c1 | 90.9* | 56.4* | 3652* | 2840* | 61.4* | 3812* | 22.6* | 28.0* | 14.1
CC(=O)c1cccc(S(=O)(=O)N2CCN(c3nc4cc(C)cc(C)c4cc3C#N)CC2)c1 | -6.1 | 38.7* | . | 1642 | 25.7* | . | -1.3 | -2.3 | -3.5
COc1ccc(OC)c2c1C(=O)c1ccccc1C2=O | 6.8 | -1.5 | . | 1531 | 5.1 | . | . | . | .
CCOC(=O)CCC(NC(=O)c1ccc(NCN2C(=O)c3ccccc3C2=O)cc1)C(=O)OCC (configuration not stated) | 10.1 | 21.8 | . | 1572 | 29.1* | . | 13.6 | 27.8* | 21.4

Bioassay records: PubChem BioAssay, The Scripps Research Institute Molecular Screening Center
